Experiment [1] is described as follows: antimalarial activity against Dd2 strain (AID 2302;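 active means growth inhibition above 50% at the single 2 µM test dose, taken to imply half-maximal potency below 2 µM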;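 further: 0% = DMSO untreated growth and 100% = chloroquine plus artemisinin killed control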). To be noted: P. falciparum Dd2 in RBCs, LDH growth readout, 72 h; at 2 µM; hits give high values.
A short description of experiment [2]: HepG2 cytotoxicity, primary screen, cytotoxicity control for P. falciparum antimalarial project, cell-based, ATP luminescence (AID 2303;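 active means inhibition above 50%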;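 further: 0% = DMSO wells and 100% = digitonin-killed cells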). Particulars: HepG2 viability, 24-48 h, at 10 µM, hits give high values.
The target in experiment [3] is L-lactate dehydrogenase (Plasmodium falciparum (isolate CDC / Honduras)) (UniProt Q27743). Nature of the experiment: PfLDH activity inhibition – cell lysate, 3D7 strain, counter-screen for P. falciparum growth inhibition project (AID 2304).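 Further: 0% = vehicle and 100% = reference inhibitor.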 To be noted: P. falciparum 3D7 crude extract, LDH APAD/NBT absorbance; at 2 µM; hits give high values. (In general: Counterscreens check selectivity or assay interference.)
Chain of L-lactate dehydrogenase (Plasmodium falciparum (isolate CDC / Honduras)) (Q27743 whole entry, looked up): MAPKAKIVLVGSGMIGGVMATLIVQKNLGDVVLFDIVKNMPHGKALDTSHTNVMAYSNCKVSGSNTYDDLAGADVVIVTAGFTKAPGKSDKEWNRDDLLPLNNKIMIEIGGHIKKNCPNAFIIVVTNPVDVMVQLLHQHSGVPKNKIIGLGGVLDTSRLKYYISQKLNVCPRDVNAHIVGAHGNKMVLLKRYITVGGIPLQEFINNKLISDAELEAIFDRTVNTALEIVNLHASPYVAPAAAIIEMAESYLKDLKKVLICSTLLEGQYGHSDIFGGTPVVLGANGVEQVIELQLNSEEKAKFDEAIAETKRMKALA

Experiment [4] in a line: inhibition of 3D7 malaria parasite growth – strain 3D7 (AID 2306).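 Further: 0% = DMSO wells and 100% = chloroquine plus artemisinin control wells.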 Particulars: P. falciparum 3D7 erythrocytic growth, LDH absorbance, 72 h; at 2 µM; hits give high values.
The target of experiment [5] is Calcium-dependent protein kinase 1 (Plasmodium falciparum (isolate 3D7)) (UniProt P62344). Description: PfCDPK1 kinase inhibitors, biochemical, TCAMS library (AID 1159585; cut-off not given, nearly all actives have IC50 up to about 0.98 µM;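 further: inhibitors leave more ATP so luminescence rises with inhibition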). To be noted: recombinant PfCDPK1, Kinase-Glo ATP depletion luminescence. In general terms: Kinase-Glo measures the ATP left after a reaction by luminescence.
Chain of Calcium-dependent protein kinase 1 (Plasmodium falciparum (isolate 3D7)) (P62344 whole entry, looked up): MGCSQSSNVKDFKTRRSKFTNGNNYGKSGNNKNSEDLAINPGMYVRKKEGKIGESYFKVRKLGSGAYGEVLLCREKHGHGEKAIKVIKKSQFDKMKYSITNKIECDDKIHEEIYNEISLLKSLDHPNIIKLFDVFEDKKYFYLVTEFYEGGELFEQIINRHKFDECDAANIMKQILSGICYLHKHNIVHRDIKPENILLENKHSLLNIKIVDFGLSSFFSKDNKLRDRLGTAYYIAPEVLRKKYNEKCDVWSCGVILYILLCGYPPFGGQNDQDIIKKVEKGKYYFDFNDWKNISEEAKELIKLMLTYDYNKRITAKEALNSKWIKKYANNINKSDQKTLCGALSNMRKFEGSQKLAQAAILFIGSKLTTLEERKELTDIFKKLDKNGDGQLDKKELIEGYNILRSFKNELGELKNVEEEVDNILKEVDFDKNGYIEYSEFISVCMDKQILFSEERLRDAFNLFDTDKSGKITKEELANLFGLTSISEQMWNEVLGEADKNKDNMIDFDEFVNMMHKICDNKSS
The target in experiment [6] is Plasmodium falciparum protein kinase 6 (PK6, PF3D7_1337100) (UniProt Q8IDW1). Description: PfPK6 kinase inhibitors, biochemical, TCAMS library (AID 1159586). Particulars: recombinant PfPK6, Kinase-Glo ATP depletion luminescence.
Chain of Plasmodium falciparum protein kinase 6 (PK6, PF3D7_1337100) (Q8IDW1 1-305): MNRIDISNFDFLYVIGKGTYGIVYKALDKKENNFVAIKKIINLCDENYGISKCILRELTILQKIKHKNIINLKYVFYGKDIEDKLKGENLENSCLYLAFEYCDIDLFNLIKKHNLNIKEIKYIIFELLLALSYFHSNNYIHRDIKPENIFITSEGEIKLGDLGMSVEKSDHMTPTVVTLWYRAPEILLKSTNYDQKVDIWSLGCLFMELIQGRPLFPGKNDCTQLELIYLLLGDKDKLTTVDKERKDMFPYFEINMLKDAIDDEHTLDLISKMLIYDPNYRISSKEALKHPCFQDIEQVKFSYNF
Experiment [7] deals with Protein kinase 7 (PK7), Plasmodium falciparum 3D7 (PF3D7_0213400) (UniProt Q7YTF7). Description: inhibition of Plasmodium PK7 catalytic activity – biochemical, TCAMS antimalarial set, Kinase-Glo luminescence (AID 1159587). To be noted: recombinant PfPK7, Kinase-Glo ATP depletion luminescence.
Chain of Protein kinase 7 (PK7), Plasmodium falciparum 3D7 (PF3D7_0213400) (Q7YTF7 1-343): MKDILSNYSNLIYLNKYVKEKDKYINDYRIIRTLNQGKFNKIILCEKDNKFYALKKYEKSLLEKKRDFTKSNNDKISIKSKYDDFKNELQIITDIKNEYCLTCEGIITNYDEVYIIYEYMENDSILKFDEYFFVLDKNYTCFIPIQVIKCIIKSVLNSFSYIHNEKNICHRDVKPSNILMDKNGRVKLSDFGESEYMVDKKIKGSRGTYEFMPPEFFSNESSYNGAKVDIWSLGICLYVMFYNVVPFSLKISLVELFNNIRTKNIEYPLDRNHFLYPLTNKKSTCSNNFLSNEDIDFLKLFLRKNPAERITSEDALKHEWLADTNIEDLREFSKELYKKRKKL
The target of experiment [8] is Calcium-dependent protein kinase 4 (Plasmodium falciparum (isolate 3D7)) (UniProt Q8IBS5). Description: PfCDPK4 kinase inhibitors, biochemical, TCAMS library (AID 1159588; cut-off not given, nearly all actives have IC50 up to about 0.91 µM). To be noted: recombinant PfCDPK4, Kinase-Glo ATP depletion luminescence.
Chain of Calcium-dependent protein kinase 4 (Plasmodium falciparum (isolate 3D7)) (Q8IBS5 whole entry, looked up): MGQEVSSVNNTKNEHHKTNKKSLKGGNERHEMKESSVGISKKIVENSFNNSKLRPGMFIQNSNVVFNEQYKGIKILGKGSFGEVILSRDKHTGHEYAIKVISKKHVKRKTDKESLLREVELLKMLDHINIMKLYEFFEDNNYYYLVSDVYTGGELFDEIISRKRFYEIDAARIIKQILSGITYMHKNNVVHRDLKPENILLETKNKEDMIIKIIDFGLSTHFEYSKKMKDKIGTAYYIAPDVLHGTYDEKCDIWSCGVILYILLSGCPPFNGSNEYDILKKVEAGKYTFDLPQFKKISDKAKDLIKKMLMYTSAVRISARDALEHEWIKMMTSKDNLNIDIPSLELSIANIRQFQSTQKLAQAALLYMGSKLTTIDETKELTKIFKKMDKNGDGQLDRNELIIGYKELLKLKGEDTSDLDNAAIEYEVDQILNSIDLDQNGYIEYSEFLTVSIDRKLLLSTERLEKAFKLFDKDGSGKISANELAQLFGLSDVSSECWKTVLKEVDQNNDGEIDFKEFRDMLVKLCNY

The term inhibition denotes the drop in the measured response relative to a control, in per cent.

Values without a mark were called inactive. For part of these data: Results with a measured potency or affinity are listed apart. The source made the active and inactive calls. Unless noted, how the calls were made is not given here.

In the case of `NC(N)=Nc1ccc(OCCCCCOc2ccc(N=C(N)N)cc2)cc1`, the growth inhibition in experiment [1] was 100% (active); in experiment [4], 99% (active). Moreover, the inhibition was 12% in experiment [2] and -1% in experiment [3]. For the same compound, the outcome in experiment [5], in experiment [6], in experiment [7] and in experiment [8] was inactive.
As to `CCN1CCC(N(Cc2ccc(-c3ccc(C(F)(F)F)cc3)cc2)C(=O)Cn2c(CCc3cccc(F)c3F)cc(=O)c3ccc(OCc4ccccc4)cc32)CC1`, the growth inhibition in experiment [1] is 86% (active); in experiment [4] it was 102% (active). Further, the inhibition was 60% (active) in experiment [2] and 3% in experiment [3]. Moreover, the outcome in experiment [5], in experiment [6], in experiment [7] and in experiment [8] was inactive.
In the case of `O=C(Nc1cccc(-c2nc3ccccc3[nH]2)c1)c1cccc(NC(=O)c2ccco2)c1`, the growth inhibition in experiment [1] was 45%; in experiment [4], 91% (active). For the same compound, the inhibition in experiment [2] is 9%; in experiment [3], 0%. The outcome in experiment [5], in experiment [6], in experiment [7] and in experiment [8] was inactive.
For the compound `COCCN(C)c1ccc(C(=O)Nc2ccccc2)cc1NS(=O)(=O)Cc1ccccc1`, the growth inhibition in experiment [1] is 47%; in experiment [4] it was 92% (active). Further, the inhibition in experiment [2] is 2%; in experiment [3], -5%. Moreover, the result in experiment [5], in experiment [6], in experiment [7] and in experiment [8] was inactive.
`CCc1nc2c(cnn2CC)c(NC2CCOCC2)c1CNC(=O)c1ccoc1C`: the growth inhibition in experiment [1] was 87% (active); in experiment [4], 97% (active). Further, the inhibition in experiment [2] was 6%; in experiment [3], 2%. The outcome in experiment [5], in experiment [6], in experiment [7] and in experiment [8] was inactive.
As to `Brc1cc(Br)c2c(c1)C(NCCCNc1nc3ncccc3[nH]1)CCN2` (centres undefined), the growth inhibition in experiment [1] is 83% (active); in experiment [4], 99% (active). For the same compound, the inhibition was 5% in experiment [2] and 1% in experiment [3]. In addition, the outcome in experiment [5], in experiment [6], in experiment [7] and in experiment [8] was inactive.
Take `Cc1ccc(C(=O)Nc2ccc(F)cc2)cc1-c1nc(NC2CC(C)(C)NC(C)(C)C2)nc2c1ccc(=O)n2-c1c(F)cccc1F`: the growth inhibition is 96% (active) in experiment [1] and 89% (active) in experiment [4]. For the same compound, the inhibition in experiment [2] is 16%; in experiment [3] it was -2%. The result in experiment [5], in experiment [6], in experiment [7] and in experiment [8] was inactive.
`N#Cc1ccc2c(c1)CCN(CCC1CCC(NC(=O)c3cccc(-c4ccc(F)cc4)c3)CC1)CC2` (centres undefined): the growth inhibition in experiment [1] is 10%; in experiment [4], 92% (active). The inhibition in experiment [2] is 32%; in experiment [3], -3%. Besides, the result in experiment [5], in experiment [6], in experiment [7] and in experiment [8] was inactive.
Take `Cn1nc(-c2ccc(NC(=O)Nc3cc(C(F)(F)F)ccc3F)c(F)c2)c2cnc(NCCCn3ccnc3)nc21`: the growth inhibition in experiment [1] was 97% (active); in experiment [4], 100% (active). The inhibition in experiment [2] is 45%; in experiment [3], 0%. Further, the outcome in experiment [5], in experiment [6], in experiment [7] and in experiment [8] was inactive.
In the case of `NC(=O)c1ccc(NCC(=O)Nc2cccc(-c3cccc(-c4nc5ccccc5[nH]4)c3)c2)cc1`, the growth inhibition in experiment [1] was 30%; in experiment [4] it was 99% (active). Also, the inhibition in experiment [2] was 9%; in experiment [3] it was -3%. For the same compound, the outcome in experiment [5], in experiment [6], in experiment [7] and in experiment [8] was inactive.
For `CC(C)N(CC(=O)c1ccc(O)c(C(=O)O)c1)Cc1ccccc1`, the growth inhibition is 26% in experiment [1] and 97% (active) in experiment [4]. In addition, the inhibition in experiment [2] and in experiment [3] was -7% in each case. For the same compound, the result in experiment [5], in experiment [6], in experiment [7] and in experiment [8] was inactive.
Turning to `Fc1ccccc1CNc1ncc(-c2ccsc2)c(-c2nccs2)n1`, the growth inhibition in experiment [1] is 71% (active); in experiment [4] it was 86% (active). The inhibition in experiment [2] was 11%; in experiment [3], -6%. The outcome in experiment [5], in experiment [6], in experiment [7] and in experiment [8] was inactive.
As to `Cc1ccc(NC(=O)c2ccc3nccnc3c2)cc1OC1CCN(Cc2ccc(F)cc2)CC1`, the growth inhibition is 24% in experiment [1] and 87% (active) in experiment [4]. For the same compound, the inhibition was 16% in experiment [2] and 4% in experiment [3]. In addition, the outcome in experiment [5], in experiment [6], in experiment [7] and in experiment [8] was inactive.
For `O=C(NCCNc1ccnc(Nc2ccc(F)cc2)n1)c1cc2ccccc2s1`, the growth inhibition is 34% in experiment [1] and 99% (active) in experiment [4]. The results for the inhibition in experiment [2] and in experiment [3] were -1% and -11%, respectively. The result in experiment [5], in experiment [6], in experiment [7] and in experiment [8] was inactive.
As for `CC[C@H](C)CNC(=O)c1cncc(-c2ccc(CNC3Cc4ccccc4C3)cc2)c1`, the results for the growth inhibition in experiment [1] and in experiment [4] were 95% (active) and 101% (active), respectively. For the same compound, the inhibition in experiment [2] is 14%; in experiment [3], 3%. In addition, the outcome in experiment [5], in experiment [6], in experiment [7] and in experiment [8] was inactive.
`O=C(NC1CCN(CCC(NC(=O)c2ccccc2)c2ccc(Cl)c(Cl)c2)CC1)c1ccc(Cl)cc1` (centres undefined): the growth inhibition in experiment [1] was 36%; in experiment [4], 97% (active). For the same compound, the results for the inhibition in experiment [2] and in experiment [3] were 17% and -2%, respectively. Also, the outcome in experiment [5], in experiment [6], in experiment [7] and in experiment [8] was inactive.
Turning to `Cc1cc(=O)[nH]c(-n2nc(C)cc2NC(=O)C(c2ccccc2)c2ccccc2)n1`, the figures for the growth inhibition in experiment [1] and in experiment [4] were 77% (active) and 96% (active), respectively. In addition, the inhibition in experiment [2] was 31%; in experiment [3], -1%. Further, the result in experiment [5], in experiment [6], in experiment [7] and in experiment [8] was inactive.
Turning to `CCc1sc(-c2ccc(C(C)(C)C)cc2)nc1C(=O)NCCCN1CCCC1=O`, the growth inhibition was 69% (active) in experiment [1] and 84% (active) in experiment [4]. The inhibition in experiment [2] was 0%; in experiment [3] it was -5%. The outcome in experiment [5], in experiment [6], in experiment [7] and in experiment [8] was inactive.

The record behind these values is PubChem BioAssay.
